Results from the supplement of paper PMC6555819.

Assays:
Assay in all cases: PBM binding z-score (relative to random genomic background probes); higher = stronger binding; sequences stand for … in GC…GCGATTGACAGCGTAGAATGAAGG
[1] = system: PPARg:RXRa DBDmut IVT, anti-RXR (DBD mutation: RXRa K156A/R161A, NR concentration 270 nM, RXRa partner concentration 90 nM)
Outline: (§1)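 Binding z-scores were set against random background probes. The data came from custom Agilent 4×180K protein-binding microarrays carrying double-stranded probes with 34-nt variable regions, incubated 1 h with ligand-free nuclear receptor dimers. Partner-specific antibodies detected binding, and scanned fluorescence was regression-normalized.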

[2] = system: PPARg:RXRa IVT, anti-PPARg (NR concentration 270 nM, RXRa partner concentration 90 nM)
Outline: as §1

[3] = system: PPARg DBDmut:RXRa IVT, anti-PPARg (DBD mutation: PPARg1 K132A/R137A, NR concentration 270 nM, RXRa partner concentration 90 nM)
Outline: as §1

[4] = system: PPARg DBDmut IVT, anti-PPARg (DBD mutation: PPARg1 K132A/R137A, NR concentration 270 nM)
Outline: as §1

[5] = system: PPARg homodimer (NR concentration 180 nM)
Outline: as §1

[6] = system: PXR:RXRa (NR concentration 270 nM, RXRa partner concentration 90 nM)
Outline: as §1

[7] = system: PXR homodimer (NR concentration 270 nM)
Outline: as §1

[8] = system: RARa:RXR (NR concentration 270 nM, RXRa partner concentration 90 nM)
Outline: as §1

[9] = system: RARa homodimer (NR concentration 270 nM)
Outline: as §1

[10] = system: RARb:RXRa (NR concentration 270 nM, RXRa partner concentration 90 nM)
Outline: as §1

| Sequence | PBM binding z-score [1] | PBM binding z-score [2] | PBM binding z-score [3] | PBM binding z-score [4] | PBM binding z-score [5] | PBM binding z-score [6] | PBM binding z-score [7] | PBM binding z-score [8] | PBM binding z-score [9] | PBM binding z-score [10] |
| --- | --- | --- | --- | --- | --- | --- | --- | --- | --- | --- |
| ATACCAAGGTGATCGTGAGATCGTTGATACTAAC | 0.453 | 1.18 | 0.758 | 0.465 | 0.145 | -0.151 | -0.339 | 0.227 | 0.462 | 0.492 |
| CGAACTAGGTCATTCACAGGACAGTGAATAGTAA | 8.25 | 8.21 | 1.5 | 0.729 | 1.48 | 1.77 | 0.314 | 2.2 | 0.779 | 3.72 |
| GATGCTAGGTCAGGTTGGTCAGCTAACGGGTACG | 1.91 | 2.23 | -0.346 | -0.425 | 1.67 | 0.452 | 0.0675 | 0.755 | -0.108 | 3.46 |
| AGACAAAGTTCACTAGGTAACGTAAGATTCAGCT | 2.37 | 4.14 | 1.01 | 0.842 | 1.94 | 3.7 | 2 | 2.91 | 0.576 | 4.83 |
| TGAATGAGGTTATAAGATCAAGGAACGTTGCAAA | 1.04 | 1.84 | 0.592 | 0.326 | 0.811 | 0.776 | -0.0343 | 1.37 | 0.338 | 1.18 |
| CGAACTAGGTCAGAAGAGGACAGTGAAGGATGAT | 7.13 | 7.32 | 3.38 | 1.51 | 1.15 | 2.5 | -0.0219 | 2.42 | 0.202 | 3.05 |
| GCTGCTAGGTCAACTGATGCTCAGCTAAAGCTCG | 4.93 | 3.92 | -0.517 | -0.991 | 1.02 | 1.26 | -0.735 | 2.18 | -0.0559 | 4.27 |
| ATCTTTAGGTAAAGATAGTTCAGTGAATGCAAAT | 0.996 | 0.866 | 1.02 | 1.16 | 0.255 | 1.01 | 0.329 | 0.518 | 1.15 | 0.913 |
| GCTTGTATATCAAGGTTAAGAAAGACTAAGCTAA | 0.247 | 0.653 | 0.195 | 0.533 | -0.0686 | 0.625 | -0.223 | 0.967 | 0.663 | 1.03 |
| CCTCCAAGGTCAAGGTCAGTGAAAGAGACTCGAA | 2.84 | 4.47 | 0.309 | -0.405 | 3.87 | 4.83 | 1.54 | 5.14 | 2.11 | 5.8 |
| CGAACTAGGTCATCCTGGACAGTGAATACATTGA | 8.23 | 8.04 | 1.58 | 0.831 | 1.83 | 1.3 | -0.0548 | 2.02 | 0.627 | 3.58 |
| CCTACTGGGCCATTCAGAGGTCATTGCTCATATG | 4.61 | 4.29 | -0.1 | -0.505 | 1.87 | 4.7 | 2.5 | 4.24 | 0.689 | 3.01 |
| ACTAGCAGGCCAAGTTTTGGTCACTCAAACAAAG | 0.635 | 0.635 | -0.425 | -0.348 | -0.321 | -0.259 | -0.809 | 0.113 | -0.612 | 0.742 |
| CAAACTAGATCAAGAGGTCAAAGTCCGCTTCCCG | 2.78 | 3.67 | 0.521 | 0.139 | 2.25 | 5.07 | 1.99 | 5.22 | 1.44 | 4.06 |
| GGAACGAGGGCAAAGTTGCTAGCATCTGTCGACG | 3.98 | 3.83 | 0.283 | 0.105 | 0.354 | 0.708 | -0.31 | 0.566 | -1.12 | 2.38 |
| CCGACTGGGGCAAAGGTTACCATTCTCAGTACGA | 4.87 | 5.9 | 0.712 | 0.351 | 3.82 | 2.41 | -0.502 | 3.87 | -0.539 | 2.39 |
| GCTCCGAGGACAAGGTCAGAGCTTTGTCCGTAGA | 0.525 | 0.632 | -1.51 | -1.01 | 0.305 | 1.55 | -0.543 | 1.76 | -0.762 | 3.33 |
| TCGGGTAGGTTAGGGGCATTCAGAATGGCGTCGA | 1.55 | 1.36 | 0.266 | 0.468 | 1.38 | 1.67 | 1.27 | 1.32 | 0.423 | 1.74 |
| ATCGGAAGGTCGAAGGTGAGTATACCCACCCGAA | -0.338 | 1.53 | 0.343 | -0.28 | 1.26 | 1.65 | 0.401 | 2.34 | -0.118 | 2.55 |
